Screening data from PubChem BioAssay.
The list is not random: actives were taken first. Their share in the collection is about 5.8%.
VP16 counter: Gal4-VP16 reporter inhibition counter-screen; Drosophila S2 Gal4-VP16 UAS-luciferase, luminescence, 20 h; Potency, µM (doses to about 53.6 µM), actives largely listed as inhibitors; hit rate 3.5% among 310,000;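 note: Gal4-VP16 expression switched on by copper sulfate through the metallothionein promoter; nearly all actives have a fitted effect of over 50% in size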
uPA generation: blocks generation of uPA at the cell surface. cell surface uPA generation assay, qHTS. Potency, µM (series often up to 38.3 µM), most hits filed as inhibitors. hit rate 0.31% among 330,000; active = well fitted inhibition curve with a large enough effect; inconclusive = small, poorly fitted or top-dose-only effect; inactive = no such curve, though single readings can be large or run the other way; tested in mouse RAW 264.7 cells; note: nearly all actives have a fitted effect of over 55% in size
TRPV1 ag: agonists of human vanilloid receptor 1 (TRPV1); activation, % at 8.33 µM; Q8NER1; TRPV1-expressing cells, Fluo-8 calcium influx, agonist mode; hit rate 0.19% among 320,000; in the data active = activation above about 80%; inconclusive = between about 30% and that limit
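Cells expressing TRPV1 were dye-loaded with Fluo-8 and read kinetically: 10 s baseline, 3 min after compound (agonist portion), then 2 min after EC20 capsaicin (allosteric enhancer portion). Calcium-bound dye fluorescence at 480/520 nm.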
RORgamma inh: inhibitors of mouse ROR gamma transcriptional activity; Drosophila S2 Gal4-RORgamma UAS-luciferase reporter, 20 h; Potency, µM (titrated, usually from 53.6 µM), actives largely listed as inhibitors; hit rate 5.4% among 310,000; note: nearly all actives have a fitted effect of over 60% in size
Target sequence (P51450 whole entry, looked up, the tested form may be a part): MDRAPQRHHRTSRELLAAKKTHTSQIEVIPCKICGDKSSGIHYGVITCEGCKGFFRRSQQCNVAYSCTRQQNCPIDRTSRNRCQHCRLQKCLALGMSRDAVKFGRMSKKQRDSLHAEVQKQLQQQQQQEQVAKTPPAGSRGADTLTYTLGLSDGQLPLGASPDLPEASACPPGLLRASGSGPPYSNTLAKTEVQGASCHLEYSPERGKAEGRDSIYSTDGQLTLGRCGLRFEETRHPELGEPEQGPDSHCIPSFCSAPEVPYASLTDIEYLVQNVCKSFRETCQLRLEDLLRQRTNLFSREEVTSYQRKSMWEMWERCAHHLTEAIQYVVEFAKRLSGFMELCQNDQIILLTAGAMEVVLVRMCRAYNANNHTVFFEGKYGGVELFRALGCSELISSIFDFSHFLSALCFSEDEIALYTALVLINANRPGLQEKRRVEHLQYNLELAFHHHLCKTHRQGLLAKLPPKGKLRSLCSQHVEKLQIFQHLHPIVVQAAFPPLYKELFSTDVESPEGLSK
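Schneider cells (Drosophila), stable Gal4 DBD–ROR gamma + UAS-luc; 1 hr cmpd preincubation; Cu2+ induction 700 uM final; 20 hr ambient; luminescence.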
TRPV1 PAM: potentiators of human vanilloid receptor 1 (TRPV1); Q8NER1; TRPV1-expressing cells, Fluo-8 calcium influx, capsaicin EC20 potentiation; potentiation, % at 8.33 µM; hit rate 0.02% among 320,000; in the data active = potentiation above about 80%; inconclusive = between about 30% and that limit
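Fluo-8 calcium influx in TRPV1-expressing cells, kinetic read (ex 480/em 520 nm). Compound added and read 3 min for agonist activity, followed by capsaicin at EC20 final and 2 min further read for enhancement.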
A number is an active result; . = inactive; ? = inconclusive; / = no result given; [ ] = another dose, or the depositor's remark. Unless noted, calls come from the whole dose curve; as a rule, active = well fitted curve in the direction sought with a large enough effect; inconclusive = small, poorly fitted or top-dose-only effect, or another doubt; inactive = no such curve, though single readings can be large; an effect the other way counts as inactive or inconclusive.

SMILES	VP16 counter	uPA generation	TRPV1 ag	RORgamma inh	TRPV1 PAM
O=C(N/N=C/c1ccc[nH]1)c1ccncc1	?	.	.	20µM	.
COc1ccc(CNC(=S)NC2CCCCC2)cc1	12.6µM	.	?	7.08µM	.
CCC(C)N1CCCCC1C(=O)Nc1c(C)cc(C)cc1C (stereo not drawn)	.	.	.	.	.
COc1ccc(C(=O)/C=C2/C(=O)Nc3ccccc32)cc1	?	?	.	10µM	.
CC(SCc1ccccc1)C(=O)NN=C1CCN(C)CC1 (stereo not drawn)	.[0.365 µM]	.	.	7.1µM	.
O=C(CCN1C(=O)[C@@H]2Cc3ccccc3CN2C1=O)NCc1ccc(Cl)cc1	.	.	.	.	.
CC(NC(=O)C1CCCC1)c1ccccc1 (stereo not drawn)	/	.	/	/	/
Cc1ccc(S(=O)(=O)Nc2ccc(NS(=O)(=O)c3ccc(C)cc3)c3ncccc23)cc1	5.6µM	/	/	5µM	/
Cc1cc(OCCCn2ccnc2)cc(C(C)C)c1	.	.	.	32µM	.
Cc1cc(C(=O)CSc2nc3ccccc3[nH]2)c(C)n1Cc1ccco1	16µM	?	.	?	.
CCOc1ccc(/C=C/C2=CC(C)(C)NC(=S)N2)cc1	2.2µM	.	.	0.71µM	.
NC(N)=NCCNS(=O)(=O)c1cccc2cnccc12	.	/	/	.	/
CC1CC=CC2C1C(=O)N(Cc1ccccc1)C2c1ccoc1 (stereo not drawn)	.	/	/	.	/
CCOC(=O)C(=O)NCC(c1cccs1)S(=O)(=O)c1ccc(F)cc1 (stereo not drawn)	/	.	.	/	.
CCn1cc(C2C3=C(CC(C)(C)CC3=O)N(c3ccccc3)C3=C2C(=O)CC(C)(C)C3)c(C)n1	.	.	?	.	.
O=C1CCC(=O)N1CCSC(=S)N1CCSCC1	.	.	.	.	.
CCC(C)[C@@H](NC(=O)OC(C)(C)C)c1nnc(S(=O)(=O)Cc2cccc(C)c2)o1 (stereo partly drawn)	5µM	.	.	3.2µM	.
O=C(NCC1CCCO1)c1csc(Nc2cccc3ccccc23)n1 (stereo not drawn)	.	.	.	11µM	.
O=C(NC(=S)NNC(=O)c1ccco1)c1ccccc1	11.2µM	.	.	11.2µM	.
COC(=O)c1sccc1Oc1c(Cl)cccc1[N+](=O)[O-]	.	.	.	.	.
COc1ccc(O[C@H]2C=C[C@@H](c3ccccc3)O[C@H]2COC(=O)NCc2cccc3ccccc23)cc1	.[10 µM]	/	/	.[10 µM]	/
Cc1ccc(S(=O)(=O)Nc2ccccc2C(O)c2ccccc2)cc1 (stereo not drawn)	.	.	.	.	.
Cc1cc(NC(=O)C2CCC2)n(-c2ccccn2)n1	.	.	.	.	.
COc1cc(C(=O)Oc2ccccc2/C=N/NC(=O)c2ccc(Cl)cc2)cc(OC)c1OC	11µM	.	.	6.3µM	.
Cc1ccc(C(=O)NNC(=S)NC(=O)c2ccccc2)cc1	/	.	/	/	/
SMILES	VP16 counter	uPA generation	TRPV1 ag	RORgamma inh	TRPV1 PAM
Cc1nc(C)c(C(=O)Nc2ncc([N+](=O)[O-])s2)o1	?	.	.	7.94µM	.
O=C(O)c1ccccc1NS(=O)(=O)c1cccc2cccnc12	.	.	.	.	.
CC(C)(NC(=O)NC(CO)c1ccccc1)c1cccc(C(C)(C)NC(=O)NC(CO)c2ccccc2)c1 (stereo not drawn)	/	.	.	/	?
O=C1C=C(Nc2ccccc2C(=O)O)c2ccccc2C1=O	.	.	.	.	.
CCc1n[nH]c(=S)n1N=C1CCC(C)CC1 (stereo not drawn)	.	.	.	.	.
CCCn1c(CNS(=O)(=O)c2ccc(C)cc2)nc2ccccc21	?	.	.	11µM	.
CCCN1C(=O)/C(=C\c2ccncc2)SC1=Nc1ccccc1	.	.	?	.	.
CCCCn1c(SCC(N)=O)nc2c(sc3ccccc32)c1=O	.	.	.	.	.
N/C(=N\OC(=O)c1ccc2ccccc2c1)c1ccccn1	7.9µM	.	?	4.5µM	.
Oc1ccc(Nc2nc(-c3ccc(Cl)cc3)cs2)cc1	14µM	/	/	?	/
CCN(Cc1ccncc1)S(=O)(=O)c1ccc(C(C)=O)cc1	7.9µM	.	.	.	.
CCn1c(SCC(=O)Nc2ncc(C(F)(F)F)cc2Cl)nnc1-c1cccc(C)c1	?	.	.	10µM	.
COc1cccc(NC(=O)N2CCC(C(=O)Nc3ccc(C)cc3C)CC2)c1	.	/	.	.[10 µM]	.
COc1cccc(CNC(=S)Nc2ccc(Cl)cc2C)c1	6.3µM	.	81	6.3µM	.
CCCNC(=O)COc1ccccc1[N+](=O)[O-]	?	.	.	.	.
CN1CCC(N(C)C(=S)NC(=O)c2cc(-c3cccc(Br)c3)nc3ccccc23)CC1	0.89µM	.	.	0.25µM	.
CN1CC(=O)N(C)c2ncn(Cc3ccccc3)c2C1=O	.[0.365 µM]	.	.	4.47µM	.
